Source: PubChem BioAssay (National Center for Advancing Translational Sciences (NCATS))
Sampled rows, rich in hits. Any-hit rate of the full collection: about 12%.
G9a inh: inhibitors of human histone lysine methyltransferase G9a; G9a H3K9 monomethylation, AlphaScreen, 2 h; Potency, µM (doses to about 102 µM), inactives show at the highest dose activity, negative = inhibition, hits mostly inhibitors; 350,000 compounds, 8.8% hits; note: potency is the fitted concentration of half-maximal effect; % is set by controls: 0 for no effect and ±100 for the full control effect; nearly all actives have a fitted effect of over 75% in size
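Readings reflect AlphaScreen signal from monomethyl-H3K9 antibody detection. HMT at 20 nM; substrate b-H3K9 500 nM; cofactor SAM 20 uM; 2 h RT reaction; compounds tested as titrations in qHTS with 15 min preincubation.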
HP1b binding inh: HP1-beta chromodomain-methylated histone interaction inhibition; P83916; AlphaScreen HP1-beta / biotin-H3K9me3 peptide binding; Potency, µM (highest dose often 114 µM), without a hit: at the top dose activity change, negative = inhibition, usual class: inhibitors; 390,000 compounds, 0.56% hits; note: potency is the fitted concentration of half-maximal effect; nearly all actives have a fitted effect of over 70% in size
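AlphaScreen: HP1-beta (50 nM) preformed 30 min with biotin-H3(1-18)K9me3 peptide (50 nM) in PBS pH 7.4, 0.01% Tween-20. Compound added for 30 min at RT, then streptavidin donor/nickel chelate acceptor beads (10 ug/mL) for 30 min.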
JMJD2A Tudor: blocks the human JMJD2A Tudor domain | AlphaScreen JMJD2A-Tudor / H3K4me3 peptide binding | 390,000 compounds, 4.4% hits | O75164 | Potency, µM (top dose mostly 114 µM), for inactives: at the top dose activity change, negative = inhibition, usual class: inhibitors | AID 504339; note: potency is the fitted concentration of half-maximal effect; % is set by controls: 0 for no effect and ±100 for the full control effect; nearly all actives have a fitted effect of over 50% in size
BAZ2B block: inhibitors of human BAZ2B bromodomain. Q9UIF8. AlphaScreen BAZ2B-H3K14Ac peptide displacement. Potency, µM (titrated, usually from 114 µM), for inactives: top-dose activity change, negative = inhibition, most hits filed as inhibitors. 360,000 compounds, 4.4% hits. AID 504333; note: potency is the fitted concentration of half-maximal effect; % is set by controls: 0 for no effect and ±100 for the full control effect; nearly all actives have a fitted effect of over 60% in size
Target sequence (Q9UIF8 whole entry, looked up): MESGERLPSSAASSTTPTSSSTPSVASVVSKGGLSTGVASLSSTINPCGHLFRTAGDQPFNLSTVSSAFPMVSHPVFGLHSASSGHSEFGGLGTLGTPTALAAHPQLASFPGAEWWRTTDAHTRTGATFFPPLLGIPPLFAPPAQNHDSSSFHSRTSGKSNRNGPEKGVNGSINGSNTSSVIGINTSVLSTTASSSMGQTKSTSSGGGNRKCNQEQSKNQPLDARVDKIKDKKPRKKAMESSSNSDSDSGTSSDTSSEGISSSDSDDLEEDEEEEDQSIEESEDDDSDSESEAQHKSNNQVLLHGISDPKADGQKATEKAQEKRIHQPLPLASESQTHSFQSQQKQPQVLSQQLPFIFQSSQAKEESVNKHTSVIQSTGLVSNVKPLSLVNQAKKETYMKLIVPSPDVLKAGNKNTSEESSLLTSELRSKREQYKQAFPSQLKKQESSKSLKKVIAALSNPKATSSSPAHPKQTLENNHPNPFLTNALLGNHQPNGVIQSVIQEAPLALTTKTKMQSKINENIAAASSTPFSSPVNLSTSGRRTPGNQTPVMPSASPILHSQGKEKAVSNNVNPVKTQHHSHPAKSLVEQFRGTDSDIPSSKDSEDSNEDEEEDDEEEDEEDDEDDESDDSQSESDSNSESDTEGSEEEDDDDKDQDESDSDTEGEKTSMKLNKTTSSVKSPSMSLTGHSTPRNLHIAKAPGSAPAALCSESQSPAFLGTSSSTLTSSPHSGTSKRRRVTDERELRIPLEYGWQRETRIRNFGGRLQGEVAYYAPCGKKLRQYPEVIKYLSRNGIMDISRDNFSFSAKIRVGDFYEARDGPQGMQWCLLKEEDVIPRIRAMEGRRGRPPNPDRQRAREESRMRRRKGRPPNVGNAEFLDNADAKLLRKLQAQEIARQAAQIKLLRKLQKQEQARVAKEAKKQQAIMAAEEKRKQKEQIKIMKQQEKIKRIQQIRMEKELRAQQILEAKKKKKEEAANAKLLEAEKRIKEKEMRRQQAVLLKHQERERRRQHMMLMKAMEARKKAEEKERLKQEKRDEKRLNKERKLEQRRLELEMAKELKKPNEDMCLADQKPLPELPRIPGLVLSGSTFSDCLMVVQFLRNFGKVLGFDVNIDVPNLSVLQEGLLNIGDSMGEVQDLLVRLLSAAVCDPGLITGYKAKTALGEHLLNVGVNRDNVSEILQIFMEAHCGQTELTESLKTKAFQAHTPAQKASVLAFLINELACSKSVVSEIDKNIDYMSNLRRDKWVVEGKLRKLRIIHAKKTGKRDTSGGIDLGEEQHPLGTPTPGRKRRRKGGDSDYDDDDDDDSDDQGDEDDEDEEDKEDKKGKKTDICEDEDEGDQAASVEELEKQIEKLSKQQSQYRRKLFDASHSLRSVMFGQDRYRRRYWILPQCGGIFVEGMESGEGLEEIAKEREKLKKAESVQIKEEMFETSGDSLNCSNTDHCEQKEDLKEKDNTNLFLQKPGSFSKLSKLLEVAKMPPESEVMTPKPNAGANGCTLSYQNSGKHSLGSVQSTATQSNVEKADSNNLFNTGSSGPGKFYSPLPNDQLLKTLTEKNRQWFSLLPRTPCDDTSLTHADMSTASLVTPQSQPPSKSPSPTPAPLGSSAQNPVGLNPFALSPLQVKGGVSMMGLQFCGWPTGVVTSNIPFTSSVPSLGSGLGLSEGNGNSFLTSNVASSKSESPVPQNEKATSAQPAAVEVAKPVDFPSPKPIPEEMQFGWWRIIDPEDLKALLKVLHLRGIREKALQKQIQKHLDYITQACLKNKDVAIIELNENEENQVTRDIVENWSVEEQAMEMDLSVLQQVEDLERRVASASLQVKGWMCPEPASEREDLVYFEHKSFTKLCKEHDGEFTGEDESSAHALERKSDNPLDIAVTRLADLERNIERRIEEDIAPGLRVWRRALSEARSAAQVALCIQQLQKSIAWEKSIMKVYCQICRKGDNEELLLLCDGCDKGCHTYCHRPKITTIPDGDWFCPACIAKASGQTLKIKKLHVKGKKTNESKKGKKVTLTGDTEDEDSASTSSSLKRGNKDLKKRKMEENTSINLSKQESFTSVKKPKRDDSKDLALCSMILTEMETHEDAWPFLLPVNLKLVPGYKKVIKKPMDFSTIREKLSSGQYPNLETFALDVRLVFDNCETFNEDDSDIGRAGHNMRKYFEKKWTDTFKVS
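AlphaScreen displacement: compounds (up to 110uM) incubated 30 min at room temperature with a preformed 50 nM BAZ2B/50 nM biotinylated H3K14Ac peptide complex in PBS pH 7.4 with Tween-20. Donor and acceptor beads at 10 ug/mL final added, 20 min light-protected before reading.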
PLK1 PBD block: blocks phosphopeptide binding to human PLK1 polo-box domain; Potency, µM, inactives show max response, negative = inhibition, most hits filed as inhibitors; P53350; 360,000 compounds, 2.8% hits; Plk1 PBD binding of FITC phosphopeptide, fluorescence polarization; AID 720504; note: potency is the fitted concentration of half-maximal effect; series mostly up to about 57 µM; % is set by controls: 0 for no effect and ±100 for the full control effect; nearly all actives have a fitted effect of over 65% in size
PI5P4Ka inh: inhibitors of human PI5P4K alpha. 330,000 compounds, 1.2% hits. AID 652105. max response, %. PI5P4Kalpha enzyme, ADP-Glo luminescence, 60 min; hits give low values; active = max response of -50% or lower; inconclusive = between -30% and -50%; inactive = -30% or higher; note: value at the top dose of about 77 µM; % is set by controls: 0 for no effect and ±100 for the full control effect
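Single end-point luminescence (ADP-Glo) quantified ADP from PI5P4Kalpha turnover; ATP 5 microM final, 1 h at RT, 0.1% CHAPS and 0.28 mM EGTA in HEPES pH 7.4.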
* = called active by the depositor; ? = inconclusive; . = not tested or not shown; ! = not active in a repeat; [ ] = dose if it differs, or a comment. Unless noted, calls come from the whole dose curve; as a rule, active = well fitted curve in the direction sought with a large enough effect; inconclusive = small, poorly fitted or top-dose-only effect, or another doubt; inactive = no such curve, though single readings can be large; an effect the other way counts as inactive or inconclusive.

SMILES | G9a inh | HP1b binding inh | JMJD2A Tudor | BAZ2B block | PLK1 PBD block | PI5P4Ka inh
CC1CCCCN1S(=O)(=O)c1ccc(S(=O)(=O)N2CCN(c3ccccc3)CC2)cc1 (configuration not stated) | 50µM* | 30% | -1% | 7% | 0% | -2
CN1CCN(CC#CC(C)(O)C2CC3C=CC2C3)CC1 (configuration not stated) | 22µM* | 22% | 50µM* | ? | -6% | -10
CCOC(=O)c1c(C)oc2c(Cl)cc(NS(=O)(=O)c3ccc(Cl)c(C)c3)cc12 | 26%[59 µM] | 115% | -14% | 41% | . | .
C[C@H](CCC(=O)O)C1CC[C@H]2C3CC[C@@H]4C[C@H](O)CC[C@]4(C)C3C[C@H](O)[C@]12C (some centres not stated) | 30%[59 µM] | . | . | . | . | .
O=C(OCCN1CCCCC1)c1ccccc1F | 2%[12.7 µM] | 27% | -33% | -2% | 19% | 3
S=c1[nH]nc(CNc2cccc(Cl)c2)o1 | 18µM* | 21% | -26% | -22% | ? | -10
C#CCOCCOCCOCCNc1nc(N2CCN(C(=O)[C@H](CO)n3cc([C@@H](N)C(C)C)nn3)CC2)nc(N2CCN(C(=O)[C@H](CCCCN)n3cc([C@@H](N)[C@H](C)CC)nn3)CC2)n1 | . | 39% | -4% | . | -4% | -2
C/C(=N/NC(=O)c1ccc(Br)s1)c1ccncc1 | 71µM* | 32% | -12% | -20% | -11% | -6
Cc1ccccc1N=Nc1c(C)[nH]n(-c2ccccc2)c1=O | 2.2µM* | 35µM* | ? | ? | -1% | 7
CCOc1ccc(OCCC(=O)NNC(=O)c2cc(OC)c(OC)c(OC)c2)cc1 | 79µM* | 3% | -21% | -21% | -5% | -15
COc1ccc(-c2nc(S(=O)(=O)c3ccc(C)cc3)c(N3CCCC3)o2)cc1 | ? | 79µM* | ? | -24% | ? | ?
O=C(Cn1ccn(-c2cccc(Cl)c2)c(=O)c1=O)NCCc1ccccc1 | ? | 22% | -8% | 0% | . | .
CCC(NC(C)C)C(O)c1ccc(O)c(O)c1 (configuration not stated) | 27µM*! | 7% | ? | ? | -12% | -3
O=C(CCC(=O)c1ccc(F)cc1)Nc1ccc(Cl)cc1 | ? | 36% | -3% | 6% | . | .
COc1ccc2oc(C(=O)NCC(c3ccco3)N(C)C)c(C)c2c1 (configuration not stated) | ? | -9% | -27% | 50µM* | -5% | 0
CCC1(CC)C(=O)Nc2ccccc21 | . | 12% | -7% | . | -1% | -2
Cc1nnc2ccc(-c3ccc(NS(=O)(=O)c4ccc(F)cc4F)cc3)nn12 | 9%[0.501 µM] | 16% | -17% | 5% | -7% | -5
COc1ccc(NC(=O)COC(=O)CCC2CCCC2)c(OC)c1 | . | 60% | 5% | . | -9% | 9
Cc1ccc(NC(=O)c2cc(-n3cnnc3)ccc2Cl)cc1 | -3%[59 µM] | 20% | -16% | 8% | -1% | .
C=CCn1c(C)csc1=Nc1ccc(C(C)=O)cc1 | ? | -3% | -5%[11.4 µM] | 45µM* | -14% | -7
N#Cc1c2c(c(-c3ccco3)[nH]c1=O)CCCC2 | 27% | 43% | -16% | 10% | -10% | .
O=C(O)[C@@H]1CCCN1C(=O)CCc1c[nH]c2ccccc12 | -6% | 31% | -18% | 5% | -5% | 1
Nc1ccc(C(O)(C(F)(F)F)C(F)(F)F)cc1 | 22% | 13% | ? | -3% | -7% | .
NS(=O)(=O)c1cccc(NC(=O)c2cccc(S(=O)(=O)N3CCCCCC3)c2)c1 | . | 26% | -3% | . | 3% | 0
Cc1ccc(S(=O)(=O)N2CCCCC2)cc1NC(=O)c1cc(F)c(F)c(F)c1F | . | 29%[57 µM] | -10% | . | 10% | -1
SMILES | G9a inh | HP1b binding inh | JMJD2A Tudor | BAZ2B block | PLK1 PBD block | PI5P4Ka inh
COc1cnc(-c2ccccn2)nc1Sc1ccc(Cl)cc1 | 23% | 24% | ? | -6% | -16% | .
CCCn1c(=O)c2sccc2n2c(CCCC(=O)Nc3cccc(CC)c3)nnc12 | -1%[59 µM] | 36% | -2% | -20% | . | .
O=C(O)CCn1c(-c2ccccn2)nc2ccccc21 | . | -16% | 22µM* | -7% | 4% | 1
CC(CCc1ccccc1)NC(=O)CN1CCSc2ccccc21 (configuration not stated) | 32µM* | 79µM* | 56µM* | ? | ? | 4
COc1cccc(-c2nc3ccccc3c(=O)o2)c1 | -13% | 25% | -4% | 9% | -3% | .
CCCc1cc2c(=O)c(-c3nc4ccccc4s3)c(COCC(=O)O)oc2cc1O | 50µM* | 15% | ? | -24% | -24% | -74*
CC(C)(C)OC(=O)NCc1ccc(CNC(=O)c2nc[nH]c2C(=O)N2CCc3ccccc3C2)cc1 | 9%[2.33 µM] | 45% | -23% | 50µM* | -5% | 0
O=C(Nc1nc2ccccc2[nH]1)C1CCN(C(=O)c2ccc(F)cc2)CC1 | 40µM* | 12% | ? | 4% | -3% | 6
CC(C)c1nnc(NC(=O)C2CCN(C(=O)c3ccco3)CC2)s1 | 32µM* | -4% | -3% | 2% | ? | -5
COc1ccc(C)cc1NC(=O)N1CCCn2nc(C)cc21 | 1%[59 µM] | 11% | -11% | -1%[57.1 µM] | . | .
COc1ccccc1CN1CCN(Cc2ccco2)CC1 | 45µM* | ? | 4µM* | 25µM* | 2% | -9
COC1=C(Nc2ccc(O)cc2)C(=O)c2ccccc2C1=O | 28µM* | 50µM* | 45µM* | 40µM* | -11% | -14
CCOC(=O)c1ccc(N2CSC3=C(C#N)C(c4ccc(OC)cc4OC)CC(=O)N3C2)cc1 (configuration not stated) | 13µM* | 34% | -30% | 50µM* | -11% | -26
COc1cc(/C=C2/CCC/C(=C\c3cc(O)c(OC)c(Cl)c3)C2=O)cc(Cl)c1O | 35µM* | -15% | ? | ? | -27% | .
Cc1ccc(N2CC(C)Cn3c2nc2c3c(=O)[nH]c(=O)n2C)cc1C (configuration not stated) | 6% | 19% | -10% | -7% | 3% | 10
CC(=O)c1cccc(NC(=O)Cc2ccc(NC(=O)N3CCCCc4ccccc43)cc2)c1 | 8%[59 µM] | 43% | -14% | -19% | . | .
CCOC(=O)c1c(NC(=O)CSc2ncn[nH]2)sc(C)c1C | 45µM* | -17% | -24% | -12% | -20% | .
CC(=O)N1CCOC12CCN(Cc1ccccc1)CC2 | . | . | . | . | -4% | -1
Cc1ccc(-c2nc(C)c(CCNC(=O)C(=O)Nc3cc(C)ccc3C)s2)cc1 | 5%[59 µM] | 13%[57 µM] | -17% | 2% | . | .
CCCS(=O)(=O)NC(=O)C1(C)CCN(C(=O)c2ccc(C(F)(F)F)cc2)C1 (configuration not stated) | . | . | . | . | -11% | 4
COc1ccc(N2CCN(CC(=O)Nc3ccccc3SC)CC2)cc1 | -50%[12.7 µM] | ? | ? | 50µM* | -5% | 8
Cc1cccc(Cl)c1OCCCn1ccnc1 | 10µM* | 28µM* | 7.9µM* | 28µM* | -6% | -3
CC1(C(=O)NS(=O)(=O)C2CC2)CCN(C(=O)CSc2ccccc2)C1 (configuration not stated) | . | . | . | . | -7% | 1
COc1ccc(CN2CCCC(C(=O)N3CCCC3)C2)c(OC)c1 (configuration not stated) | -2% | 50µM* | 0.89µM* | 50µM* | -7% | 0
COc1ccc(C)cc1NC(=O)CCC(=O)Nc1nnc(C2CCCCC2)s1 | 1% | 33% | -2% | -23% | -3% | -11
